This note sets out measurements from PubChem BioAssay (EPA / NIEHS).

The source made the active and inactive calls. The calls were made as follows: active = hit-call score of the fitted dose curve at least 0.9, where 1 is the maximum; inactive = score below 0.9.

The nature of the assay: Tanguay_ZF_120hpf_MO24: Oregon State University Tanguay Lab 24 Hour Post-fertilization zebrafish Assay for Mortality (AID 2284389). Here is the method:
Tanguay_ZF_120hpf is a whole embryo, multiplexed endpoint assay using zebrafish larvae exposed for 120 hours post fertilization on a 96-well plate.Tanguay_ZF_120hpf_MO24 is one of one assay component(s) measured or calculated from the Tanguay_ZF_120hpf assay. It is designed to make measurements of zebrafish development as detected with brightfield microscopy of developing zebrafish embryos.Data from the assay component Tanguay_ZF_120hpf_MO24 was analyzed into 1 assay endpoints. This assay endpoint, Tanguay_ZF_120hpf_MO24, was analyzed in the positive analysis fitting direction relative to DMSO as the negative control and baseline of activity. Using a type of viability reporter, gain-of-signal activity can be used to understand changes in developmentals as they relate to the whole embryo. To generalize the intended target to other relatable targets, this assay endpoint is annotated to the zebrafish development intended target family, where the subfamily is embryonic mortality.
Zebrafish husbandry: Tropical 5D wild-type adult zebrafish were housed in at an approximate density of 1000 per 100 gallon tank at the Sinnhuber Aquatic Research Laboratory, Oregon State University, Corvallis, OR. Each tank was kept at standard laboratory conditions of 28C on a 14-h light/10-h dark photoperiod in fish water consisting of reverse osmosis water supplemented with a commercially available salt (Instant Ocean). Spawning funnels were placed into the tanks the night prior, and embryos were collected and staged. To increase bioavailability, the chorion was enzymatically removed using pronase (63.6mg/ml, >/= 3.5U/mg, Sigma-Aldrich: P5147) at 4 hours post fertilization (hpf) using a custom automated dechorionator.Chemical exposures: Six hpf dechorionated embryos were placed 1 embryo per well in a 96-well plate prefilled with 90 ul of EM using automated embryo placement systems (AEPS). Ten microliters of each row of dilution plate 2 was added to 2 exposure plates. The final DMSO concentration used was 0.64% (vol/vol). Thirty-two embryos were also exposed to 5uM trimethyltin chloride (positive control). Plates were sealed to prevent evaporation and foil covered to reduce light exposure and kept in a 28C incubator. Embryos were statically exposed until 120 hpf. At 24 hpf, embryos were assessed for photomotor response using a custom photomotor response analysis tool (PRAT) and for developmental toxicity endpoints (MO24: mortality at 24 hpf, DP: developmental progression, SM: spontaneous movement, and NC: notochord distortion). At 120 hpf, locomotor activity was measured using Viewpoint Zebralab and assessed for 13 endpoints. Zebrafish acquisition and analysis program (ZAAP), a custom program designed to inventory, acquire, and manage zebrafish data, was used to collect developmental endpoints as either present or absent (i.e., binary responses were recorded). If mortality occurred for an embryo (at either 24 or 120 hpf), the non-mortality endpoints were not measured.
With `OCC(F)(F)C(F)(F)C(F)(F)CO`, the compound was called inactive. For `OCCCCC(F)(F)C(F)(F)C(F)(F)C(F)(F)F`, the compound was called inactive. On the same count and under the same terms, the value for `OC(O)C(F)(F)C(F)(F)F` was “inactive”. For the compound `NC(=O)C(F)(F)C(F)(F)C(F)(F)C(F)(F)C(N)=O`, the result was inactive. On to `CO[Si](C)(CCC(F)(F)C(F)(F)C(F)(F)C(F)(F)C(F)(F)C(F)(F)F)OC`, for which the compound was classed as inactive. Turning to `O=S(=O)(O)CCC(F)(F)C(F)(F)C(F)(F)C(F)(F)C(F)(F)C(F)(F)C(F)(F)C(F)(F)F`, the result was inactive. The same measure, in the same setting: the value for `FC(F)(F)C(F)(F)C(F)(F)C(F)(F)C(F)(F)C(F)(F)C(F)(F)CCI` was “inactive”.

Regarding `NC(O)(C(F)(F)F)C(F)(F)F`, the compound was classed as inactive. Consider `O=C(O)CCC(F)(F)C(F)(F)C(F)(F)F`, for which the compound was called inactive. The same measure, in the same setting: the value for `O=C(F)C1(F)C(F)(F)C(F)(F)C(F)(F)C(F)(F)C1(F)F` was “inactive”; that for `FC(F)(F)C(F)(F)C(F)(F)CC1CO1` (configuration not stated) was “inactive”.

In the case of `OCC(O)CC(F)(F)C(F)(F)C(F)(F)C(F)(F)F` (configuration not stated), the outcome was inactive.

Consider `O=S(=O)(Cl)C(F)(F)C(F)(F)C(F)(F)C(F)(F)C(F)(F)C(F)(F)C(F)(F)C(F)(F)F`, for which the outcome was inactive. Still for that read-out and setting: the value for `CN(C(=O)C(F)(F)C(F)(F)C(F)(F)F)[Si](C)(C)C` was “inactive”; that for `OCCCC(F)(F)C(F)(F)C(F)(F)C(F)(F)C(F)(F)C(F)(F)C(F)(F)C(F)(F)F` was “inactive”.

A word on the AC50: it is the concentration at which the activity in the assay is half-maximal. With `OCC(F)(F)C(F)(F)C(F)(F)C(F)(F)C(F)(F)C(F)(F)C(F)(F)C(F)(F)CO`, the AC50 was 72.8 µM (active). Regarding `O=C(O)C(F)(F)C(F)(F)C(F)(F)OC(F)(F)F`, the call was inactive. On to `O=C(O)C(F)(F)C(F)(F)C(F)(F)OC(F)(C(F)(F)F)C(F)(F)F`, for which the compound was called inactive. The same measure, in the same setting: the same measure for `O=C(O)CCC(F)(F)C(F)(F)C(F)(F)C(F)(F)C(F)(F)C(F)(F)C(F)(F)F`: “inactive”. With `CCN(CCO)S(=O)(=O)C(F)(F)C(F)(F)C(F)(F)C(F)(F)C(F)(F)C(F)(F)C(F)(F)C(F)(F)F`, the call was inactive. As for `NC(=O)C(F)(F)C(F)(F)C(F)(F)C(F)(F)C(F)(F)C(F)(F)C(F)(F)F`, the AC50 was 52.7 µM (active). As for `NC(=O)C(F)(F)C(F)(F)C(F)(F)F`, the call was inactive. On the same count and under the same terms, the same measure for `OCC(O)CC(F)(F)C(F)(F)C(F)(F)C(F)(F)C(F)(F)C(F)(F)C(F)(F)C(F)(F)F` (configuration not stated): “inactive”; for `NS(=O)(=O)C(F)(F)C(F)(F)C(F)(F)C(F)(F)C(F)(F)C(F)(F)F`: “inactive”.

Take `C=CC(=O)OCCC(F)(F)C(F)(F)C(F)(F)C(F)(F)F`: the result was inactive. The same measure, in the same setting: the value for `CCOC(=O)CC(=O)C(F)(F)C(F)(F)F` was “inactive”; that for `O=S(=O)(OCC(F)(F)F)C(F)(F)C(F)(F)C(F)(F)C(F)(F)F` was “inactive”; that for `NC(=O)C(F)(F)C(F)(F)C(F)(F)C(F)F` was “inactive”. Take `C[Si](Cl)(Cl)CCC(F)(F)C(F)(F)C(F)(F)C(F)(F)C(F)(F)C(F)(F)F`: the compound was called inactive.

Regarding `CNS(=O)(=O)C(F)(F)C(F)(F)C(F)(F)C(F)(F)C(F)(F)C(F)(F)C(F)(F)C(F)(F)F`, the compound was called inactive. As for `O=C(O)C(F)(F)C(F)(F)C(F)(F)C(=O)O`, the result was inactive. On the same count and under the same terms, the value for `C=CC(=O)OCC(F)(F)C(F)(F)C(F)(F)C(F)(F)C(F)(F)C(F)(F)C(F)(F)C(F)F` was “inactive”. `FC(F)(F)C(F)(F)C(F)(F)C(F)(F)C(F)(F)C(F)(F)CC[Si](Cl)(Cl)Cl`: the call was inactive. Consider `C=CC(=O)OCC(F)(F)C(F)(F)C(F)(F)COC(=O)C=C`, for which the AC50 was 29.3 µM (active). `COC(F)(C(F)F)C(F)(F)F` (configuration not stated): the outcome was inactive. On the same count and under the same terms, the value for `O=S(=O)(O)CCC(F)(F)C(F)(F)C(F)(F)C(F)(F)F` was “inactive”; that for `OCC(F)(F)C(F)(F)C(F)(F)C(F)(F)C(F)(F)C(F)(F)CO` was “inactive”.
